We go through 31 compounds from the supplement of paper PMC3414501.

Each structure is given as a SMILES string. Counter-ions that a name gives are not always drawn.

In the first assay the test system is S. cerevisiae NKY1551 his4x/his4B, sporulating. Description: HIS4 meiotic recombination assay sensitivity score (z-score vs DMSO controls); higher = stronger inhibition of sporulation/recombination, active = hit call of the paper.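 Note: active if sensitivity score above 5.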
In the case of `C[C@H]1COc2c(C3(N)CC3)c(F)cc3c(=O)c(C(=O)O)cn1c23` [Pazufloxacin] (stock concentration (mM, diluted 1:100): 10), the “HIS4 meiotic recombination assay sensitivity score” value was -0.93 (inactive).

For the compound `COc1ccc2cc([C@H](C)C(=O)O)ccc2c1` [Naproxen sodium] (stock concentration (mM, diluted 1:100): 10), the “HIS4 meiotic recombination assay sensitivity score” value is -0.09 (inactive).

On to `O=C(NCCN1CCOCC1)c1ccc(Cl)cc1` [Moclobemide] (stock concentration (mM, diluted 1:100): 10), for which the “HIS4 meiotic recombination assay sensitivity score” value is -1.83 (inactive).

As to `CN1CCN(CCCN2c3ccccc3Sc3ccc(C(F)(F)F)cc32)CC1` [Trifluoperazine dihydrochloride] (stock concentration (mM, diluted 1:100): 10), the “HIS4 meiotic recombination assay sensitivity score” value is -2.62 (inactive).

For the compound `OCCN1C[C@H](O)[C@@H](O)[C@H](O)[C@H]1CO` [Miglitol] (stock concentration (mM, diluted 1:100): 10), the “HIS4 meiotic recombination assay sensitivity score” value was -0.62 (inactive).

For `C[C@H](N[C@@H](CCc1ccccc1)C(=O)O)C(=O)N1CCC[C@H]1C(=O)O` [Enalaprilat] (stock concentration (mM, diluted 1:100): 10), the “HIS4 meiotic recombination assay sensitivity score” value is -0.11 (inactive).

For `CCN(CC)C(=S)SSC(=S)N(CC)CC` [Tetraethylthiuram disulfide] (stock concentration (mM, diluted 1:100): 10), the “HIS4 meiotic recombination assay sensitivity score” value was -2.95 (inactive).

For a further assay, the system named is S. cerevisiae AD1-9 (efflux-pump deficient), vegetative growth in YPD. Briefly: growth sensitivity score (doubling time z-score vs DMSO controls); higher = slower growth, strongly negative scores also mark growth inhibition (complete suppression), active = hit call of the paper. The gist of the method:
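Saccharomyces cerevisiae strains BY4741 and AD1-9 were seeded in rich medium in microtiter plates at an OD600 of 0.065. Compounds were added at a 1:100 dilution of DMSO stock. Optical density was read every 15 min for 24 hours on a Tecan GENios reader. Average doubling time was the time taken to reach a set generation point divided by generation number, and the growth sensitivity score was (compound mean − DMSO-control mean)/DMSO-control SD, using eight DMSO controls per experiment.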
Take `CNC(=C[N+](=O)[O-])NCCSCc1csc(CN(C)C)n1` [Nizatidine] (stock concentration (mM, diluted 1:100): 10): the growth sensitivity score was -0.22 (inactive).

For `COCCOC(=O)C1=C(C)NC(C)=C(C(=O)OC(C)C)C1c1cccc([N+](=O)[O-])c1` (stereo unspecified) [Nimodipine] (stock concentration (mM, diluted 1:100): 10), the growth sensitivity score was 260 (active).

Regarding `CC(=O)OCC(=O)NCCCOc1cccc(CN2CCCCC2)c1` [Roxatidine acetate hydrochloride] (stock concentration (mM, diluted 1:100): 9.1), the growth sensitivity score was -0.42 (inactive).

Take `CC(C)(C)C(O)/C=C/c1ccc2c(c1)OCO2` (stereo unspecified) [Stiripentol] (stock concentration (mM, diluted 1:100): 10): the growth sensitivity score is 5.27 (active).

On to `CN1CCCC(n2nc(Cc3ccc(Cl)cc3)c3ccccc3c2=O)CC1` (stereo unspecified) [Azelastine hydrochloride] (stock concentration (mM, diluted 1:100): 9.1), for which the growth sensitivity score was 11 (active).

Take `COc1ccc(CC(C)NCC(O)c2ccc(O)c(NC=O)c2)cc1` (stereo unspecified) [Formoterol fumarate dihydrate] (stock concentration (mM, diluted 1:100): 7): the growth sensitivity score was -0.7 (inactive).

Take `CCN(CC)CC(=O)Nc1c(C)cccc1C` [Lidocaine] (stock concentration (mM, diluted 1:100): 9.6): the growth sensitivity score is -0.9 (inactive).

Consider `Clc1cccc(Cl)c1NC1=NCCN1` [Clonidine] (stock concentration (mM, diluted 1:100): 10), for which the growth sensitivity score is -1.44 (inactive).

As for `COc1cc2nc(N3CCN(C(=O)C4CCCO4)CC3)nc(N)c2cc1OC` (stereo unspecified) [Terazosin] (stock concentration (mM, diluted 1:100): 9.5), the growth sensitivity score was -0.95 (inactive).

Turning to `COc1ccc2[nH]c([S+]([O-])Cc3ncc(C)c(OC)c3C)nc2c1` (stereo unspecified) [Omeprazole] (stock concentration (mM, diluted 1:100): 10), the growth sensitivity score was -3.25.

On to `Cc1cccc(Nc2ccncc2S(=O)(=O)NC(=O)NC(C)C)c1` [Torasemide] (stock concentration (mM, diluted 1:100): 9.9), for which the growth sensitivity score is -2.4.

As to `CN(C)CCC[C@@]1(c2ccc(F)cc2)OCc2cc(C#N)ccc21` [Escitalopram oxalate] (stock concentration (mM, diluted 1:100): 7.9), the growth sensitivity score is -1.47 (inactive).

Turning to `O=C1c2c(O)cc(O)cc2OC(c2ccc(O)c(O)c2)C1O` (stereo unspecified) [Taxifolin] (stock concentration (mM, diluted 1:100): 10.1), the growth sensitivity score is -0.17 (inactive).

For `C[C@@H]1C[C@H]2[C@@H]3CCC4=CC(=O)C=C[C@]4(C)[C@@]3(F)[C@@H](O)C[C@]2(C)[C@H]1C(=O)CO` [Desoximetasone] (stock concentration (mM, diluted 1:100): 10), the growth sensitivity score was 2.17 (active).

In the case of `CO[C@H]1O[C@@H]2O[C@@]3(C)CC[C@H]4[C@H](C)CC[C@@H]([C@H]1C)[C@@]24OO3` [Artemether] (stock concentration (mM, diluted 1:100): 10), the growth sensitivity score was 9.66 (active).

As to `O=C1[C@H]2CCCC[C@H]2C(=O)N1CCCCN1CCN(c2nsc3ccccc23)CC1` [Perospirone hydrochloride] (stock concentration (mM, diluted 1:100): 9.4), the growth sensitivity score is 2.19 (active).

As to `CCN1CCC[C@H]1CNC(=O)c1cc(S(N)(=O)=O)ccc1OC` [Levosulpiride] (stock concentration (mM, diluted 1:100): 10), the growth sensitivity score is -0.24 (inactive).

In the case of `CC(C)[C@H](N)C(=O)OCCOCn1cnc2c(=O)nc(N)[nH]c21` [Valaciclovir hydrochloride] (stock concentration (mM, diluted 1:100): 9), the growth sensitivity score is -0.28 (inactive).

With `COc1cc(N)c(Cl)cc1C(=O)NC1CCN(CCCOc2ccc(F)cc2)CC1OC` (stereo unspecified) [Cisapride] (stock concentration (mM, diluted 1:100): 10.5), the growth sensitivity score was 8.05 (active).

As for `CCC(C)n1ncn(-c2ccc(N3CCN(c4ccc(OCC5COC(Cn6cncn6)(c6ccc(Cl)cc6Cl)O5)cc4)CC3)cc2)c1=O` (stereo unspecified) [Itraconazole] (stock concentration (mM, diluted 1:100): 10.1), the growth sensitivity score was 21.4 (active).

Turning to `CN1CCN(C2=Nc3cc(F)ccc3Cc3ccccc32)CC1` [Fluperlapine] (stock concentration (mM, diluted 1:100): 10), the growth sensitivity score was 2.12 (active).

As to `CCOC(=O)C1=C(C)NC(C)=C(C(=O)OCC)C1c1ccccc1/C=C/C(=O)OC(C)(C)C` [Lacidipine] (stock concentration (mM, diluted 1:100): 10), the growth sensitivity score is 10.2 (active).

Take `CC(C)[C@H]1CC[C@H](C(=O)N[C@H](Cc2ccccc2)C(=O)O)CC1` [Nateglinide] (stock concentration (mM, diluted 1:100): 10): the growth sensitivity score was 0.63 (inactive).

As to `CN(C)CC[C@@H](c1ccc(Br)cc1)c1ccccn1` [Dexbrompheniramine maleate] (stock concentration (mM, diluted 1:100): 7.3), the growth sensitivity score is -0.16 (inactive).

Turning to `C[C@H]1COc2c(C3(N)CC3)c(F)cc3c(=O)c(C(=O)O)cn1c23` [Pazufloxacin] (stock concentration (mM, diluted 1:100): 10), the growth sensitivity score is 0.07 (inactive).

With `COc1ccc2cc([C@H](C)C(=O)O)ccc2c1` [Naproxen sodium] (stock concentration (mM, diluted 1:100): 10), the growth sensitivity score is 1.41 (inactive).

Regarding `O=C(NCCN1CCOCC1)c1ccc(Cl)cc1` [Moclobemide] (stock concentration (mM, diluted 1:100): 10), the growth sensitivity score is 0.15 (inactive).

The compound `OCCN1C[C@H](O)[C@@H](O)[C@H](O)[C@H]1CO` [Miglitol] (stock concentration (mM, diluted 1:100): 10) had a growth sensitivity score of -2.16.

As to `C[C@H](N[C@@H](CCc1ccccc1)C(=O)O)C(=O)N1CCC[C@H]1C(=O)O` [Enalaprilat] (stock concentration (mM, diluted 1:100): 10), the growth sensitivity score was -0.82 (inactive).
